Where “and” joins values, the source holds several entries; their conditions need not be identical. Identical values can stand only once.
Experiments:
[1] = target: MAP/microtubule affinity-regulating kinase 3 (Homo sapiens) (UniProt P27448); details: at 1 µM;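 further: reported values are averaged percent inhibition of MARK3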
[2] = target: T1, MAP/microtubule affinity-regulating kinase 4 (Homo sapiens) (UniProt Q96L34); details: at 0.1 µM
T1 sequence (whole entry): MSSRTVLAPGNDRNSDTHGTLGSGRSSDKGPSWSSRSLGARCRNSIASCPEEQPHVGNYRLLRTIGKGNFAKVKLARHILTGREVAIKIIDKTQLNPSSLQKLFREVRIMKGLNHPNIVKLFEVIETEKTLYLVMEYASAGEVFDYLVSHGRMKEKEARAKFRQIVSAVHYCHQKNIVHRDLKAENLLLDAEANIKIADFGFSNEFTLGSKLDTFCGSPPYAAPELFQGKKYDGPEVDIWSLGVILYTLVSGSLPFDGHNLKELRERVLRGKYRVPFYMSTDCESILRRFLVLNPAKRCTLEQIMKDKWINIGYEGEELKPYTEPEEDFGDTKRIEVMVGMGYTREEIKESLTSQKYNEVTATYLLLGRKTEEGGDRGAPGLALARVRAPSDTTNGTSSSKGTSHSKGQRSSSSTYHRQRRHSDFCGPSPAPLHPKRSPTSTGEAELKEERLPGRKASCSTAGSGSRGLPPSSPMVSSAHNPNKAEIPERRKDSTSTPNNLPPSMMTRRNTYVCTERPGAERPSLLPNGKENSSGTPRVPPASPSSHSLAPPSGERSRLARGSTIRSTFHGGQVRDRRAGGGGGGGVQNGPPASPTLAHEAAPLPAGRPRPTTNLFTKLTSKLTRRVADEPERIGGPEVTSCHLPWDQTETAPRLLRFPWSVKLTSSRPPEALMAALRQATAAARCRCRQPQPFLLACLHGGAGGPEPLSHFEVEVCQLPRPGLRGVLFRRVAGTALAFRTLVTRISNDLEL

[3] = target: T1, MAP/microtubule affinity-regulating kinase 4 (Homo sapiens); details: at 1 µM
[4] = target: Maternal embryonic leucine zipper kinase (Homo sapiens) (UniProt Q14680); details: at 0.1 µM
[5] = target: Maternal embryonic leucine zipper kinase (Homo sapiens) (UniProt Q14680); details: at 1 µM
[6] = target: MAP kinase-interacting serine/threonine-protein kinase 1 (Homo sapiens) (UniProt Q9BUB5); details: at 0.1 µM
[7] = target: MAP kinase-interacting serine/threonine-protein kinase 1 (Homo sapiens) (UniProt Q9BUB5); details: at 1 µM
[8] = target: MAP kinase-interacting serine/threonine-protein kinase 2 (Homo sapiens) (UniProt Q9HBH9); details: at 0.1 µM
[9] = target: MAP kinase-interacting serine/threonine-protein kinase 2 (Homo sapiens) (UniProt Q9HBH9); details: at 1 µM
[10] = target: Serine/threonine-protein kinase MARK2 (Homo sapiens) (UniProt Q7KZI7); details: at 0.1 µM;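 further: mean percent inhibition of PAR-1Balpha kinase activity, reported from the GSK PKIS screen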
Chain of Serine/threonine-protein kinase MARK2 (Homo sapiens) (Q7KZI7 whole entry): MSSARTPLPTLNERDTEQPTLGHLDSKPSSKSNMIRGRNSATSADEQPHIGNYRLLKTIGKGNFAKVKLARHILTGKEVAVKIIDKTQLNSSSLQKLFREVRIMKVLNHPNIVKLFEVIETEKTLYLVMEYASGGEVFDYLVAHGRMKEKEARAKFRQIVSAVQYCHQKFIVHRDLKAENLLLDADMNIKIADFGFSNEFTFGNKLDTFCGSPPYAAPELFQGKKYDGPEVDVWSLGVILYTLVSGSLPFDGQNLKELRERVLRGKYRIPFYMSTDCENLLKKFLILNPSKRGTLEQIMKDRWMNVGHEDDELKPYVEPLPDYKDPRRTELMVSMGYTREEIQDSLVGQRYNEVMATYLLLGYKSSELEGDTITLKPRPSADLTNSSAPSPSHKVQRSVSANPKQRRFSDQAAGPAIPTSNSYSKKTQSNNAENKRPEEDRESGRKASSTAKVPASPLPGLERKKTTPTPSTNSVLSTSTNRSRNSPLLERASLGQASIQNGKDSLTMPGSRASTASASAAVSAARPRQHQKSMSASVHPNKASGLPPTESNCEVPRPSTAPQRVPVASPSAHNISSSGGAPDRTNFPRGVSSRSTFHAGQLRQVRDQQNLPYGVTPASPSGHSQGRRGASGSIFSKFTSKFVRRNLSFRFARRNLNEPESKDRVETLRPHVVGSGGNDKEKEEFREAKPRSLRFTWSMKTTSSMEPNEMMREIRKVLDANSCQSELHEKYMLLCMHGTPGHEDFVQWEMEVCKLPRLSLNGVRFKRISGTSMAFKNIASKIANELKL

Chain of Maternal embryonic leucine zipper kinase (Homo sapiens) (Q14680 whole entry, looked up): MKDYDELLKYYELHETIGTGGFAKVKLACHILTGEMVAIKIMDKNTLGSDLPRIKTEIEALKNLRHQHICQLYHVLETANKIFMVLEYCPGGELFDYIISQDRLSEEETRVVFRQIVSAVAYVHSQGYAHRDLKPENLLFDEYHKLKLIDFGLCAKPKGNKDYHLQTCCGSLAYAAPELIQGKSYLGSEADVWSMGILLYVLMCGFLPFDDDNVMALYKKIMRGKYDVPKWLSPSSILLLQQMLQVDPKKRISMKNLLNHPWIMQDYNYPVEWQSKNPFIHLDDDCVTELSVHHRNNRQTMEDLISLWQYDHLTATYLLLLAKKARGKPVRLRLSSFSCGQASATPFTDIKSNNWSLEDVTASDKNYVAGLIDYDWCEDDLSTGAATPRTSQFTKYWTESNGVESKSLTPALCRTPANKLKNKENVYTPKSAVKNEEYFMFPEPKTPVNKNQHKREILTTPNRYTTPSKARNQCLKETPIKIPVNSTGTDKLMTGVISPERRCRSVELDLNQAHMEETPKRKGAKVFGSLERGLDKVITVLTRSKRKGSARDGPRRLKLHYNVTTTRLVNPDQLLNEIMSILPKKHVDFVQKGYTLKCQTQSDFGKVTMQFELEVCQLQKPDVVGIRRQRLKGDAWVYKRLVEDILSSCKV
Chain of MAP kinase-interacting serine/threonine-protein kinase 1 (Homo sapiens) (Q9BUB5 whole entry, looked up): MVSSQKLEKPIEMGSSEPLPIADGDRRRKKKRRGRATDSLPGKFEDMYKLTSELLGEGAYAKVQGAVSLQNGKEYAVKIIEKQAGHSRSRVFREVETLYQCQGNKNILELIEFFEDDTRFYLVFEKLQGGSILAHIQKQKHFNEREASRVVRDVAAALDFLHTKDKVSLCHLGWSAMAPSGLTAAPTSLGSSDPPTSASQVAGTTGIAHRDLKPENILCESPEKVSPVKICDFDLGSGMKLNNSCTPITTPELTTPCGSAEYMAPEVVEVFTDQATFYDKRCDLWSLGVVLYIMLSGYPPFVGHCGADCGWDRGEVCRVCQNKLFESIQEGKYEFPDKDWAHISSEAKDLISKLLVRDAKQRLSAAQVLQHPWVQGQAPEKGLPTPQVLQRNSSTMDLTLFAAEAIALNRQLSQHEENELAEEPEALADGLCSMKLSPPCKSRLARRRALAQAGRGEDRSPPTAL
Chain of MAP/microtubule affinity-regulating kinase 3 (Homo sapiens) (P27448 whole entry, looked up): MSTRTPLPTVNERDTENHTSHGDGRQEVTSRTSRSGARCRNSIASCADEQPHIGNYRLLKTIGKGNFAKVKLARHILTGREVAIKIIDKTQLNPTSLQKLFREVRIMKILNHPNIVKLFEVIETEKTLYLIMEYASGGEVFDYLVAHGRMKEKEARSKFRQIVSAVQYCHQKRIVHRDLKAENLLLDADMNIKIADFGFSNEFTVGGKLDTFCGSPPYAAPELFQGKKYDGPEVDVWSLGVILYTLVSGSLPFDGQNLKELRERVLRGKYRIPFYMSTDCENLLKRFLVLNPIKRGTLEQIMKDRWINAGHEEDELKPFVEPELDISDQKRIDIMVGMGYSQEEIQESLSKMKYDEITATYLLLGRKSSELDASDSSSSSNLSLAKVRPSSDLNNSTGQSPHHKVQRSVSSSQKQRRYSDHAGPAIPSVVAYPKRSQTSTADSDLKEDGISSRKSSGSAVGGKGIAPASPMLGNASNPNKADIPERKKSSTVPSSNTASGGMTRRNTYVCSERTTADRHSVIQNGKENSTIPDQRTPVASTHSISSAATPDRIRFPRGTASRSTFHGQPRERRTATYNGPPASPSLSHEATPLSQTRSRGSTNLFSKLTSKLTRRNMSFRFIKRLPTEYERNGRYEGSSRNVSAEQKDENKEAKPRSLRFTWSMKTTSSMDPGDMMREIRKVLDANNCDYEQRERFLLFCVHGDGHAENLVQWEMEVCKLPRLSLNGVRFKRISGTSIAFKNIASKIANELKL
Chain of MAP kinase-interacting serine/threonine-protein kinase 2 (Homo sapiens) (Q9HBH9 whole entry, looked up): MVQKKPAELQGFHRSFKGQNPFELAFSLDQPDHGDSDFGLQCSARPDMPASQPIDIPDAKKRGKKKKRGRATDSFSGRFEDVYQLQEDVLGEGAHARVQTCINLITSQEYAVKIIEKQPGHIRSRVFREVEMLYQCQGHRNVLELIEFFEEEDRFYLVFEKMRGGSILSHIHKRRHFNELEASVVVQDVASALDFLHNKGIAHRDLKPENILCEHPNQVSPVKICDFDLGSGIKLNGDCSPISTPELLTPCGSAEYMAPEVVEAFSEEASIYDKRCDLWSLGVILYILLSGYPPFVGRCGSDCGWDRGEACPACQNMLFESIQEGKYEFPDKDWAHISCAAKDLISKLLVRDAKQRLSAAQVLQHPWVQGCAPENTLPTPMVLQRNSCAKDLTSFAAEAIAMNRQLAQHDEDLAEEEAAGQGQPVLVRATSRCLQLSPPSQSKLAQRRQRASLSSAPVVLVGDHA

| Structure (SMILES) | inhibition [1] | inhibition [2] | inhibition [3] | inhibition [4] | inhibition [5] | inhibition [6] | inhibition [7] | inhibition [8] | inhibition [9] | inhibition [10] |
| --- | --- | --- | --- | --- | --- | --- | --- | --- | --- | --- |
| O=C(O[C@H]1CN[C@H](C#Cc2cc3ncnc(Nc4ccc5c(cnn5Cc5ccccc5)c4)c3s2)C1)N1CCOCC1 | 2.28% | 0.43% | 2.44% | -2.54% | -1.35% | 1.01% | 9.35% | 0.04% | 11.5% | -1.65% |
| CCOc1ccc2c(-c3ccnc(Nc4cc(OC)cc(C(F)(F)F)c4)n3)cnn2n1 | -0.83% | -0.72% | 2.36% | 3.83% | 10.3% | 4.65% | 8.47% | 2.3% | 4.37% | 0.85% |
| COc1ccc2ncn(-c3cc(O[C@H](C)c4ccccc4C(F)(F)F)c(C(N)=O)s3)c2c1 | 1.97% | -0.65% | 5.41% | -0.14% | 2.51% | -0.15% | 3.25% | 0.74% | 4.03% | 0.4% |
| CS(=O)(=O)CCNCc1ccc(-c2ccc3ncnc(Nc4ccc(OCc5ccccc5)cc4)c3c2)o1 | -0.22% | 2.33% | 1.3% | 6.32% | 3.76% | 2.89% | 6.82% | 3.2% | 15.7% | -0.24% |
| CN(C)CCNC(=O)Nc1ccc(N(C)c2ccnc(Nc3ccc(CS(C)(=O)=O)cc3)n2)cc1 | 6.62% | 1.9% | 8.9% | 4.26% | 16.1% | 1.51% | 3.79% | 0.95% | 5.14% | 2.5% |
| N#Cc1cccc(Nc2ncc(-c3ccccc3)o2)c1 | 7.34% | -0.09% | 1.81% | -0.12% | 2.2% | 2.67% | 10.1% | 2.19% | 8.7% | -0.17% |
| COc1cccc(Nc2nccc(-c3cnn4ncccc34)n2)c1 | 29.6% | 0.65% | 17.3% | 5.16% | 52.3% | 2.14% | 11.3% | 3.27% | 22.7% | 1.23% |
| CS(=O)(=O)CCNCc1ccoc1-c1ccc2ncnc(Nc3ccc(OCc4ccccc4)cc3)c2c1 | -1.52% | -0.56% | -0.4% | -0.71% | -0.61% | 2% | 4.19% | 0.34% | 5.82% | -1.43% |
| O=C(O[C@H]1CN[C@H](C#Cc2cc3ncnc(Nc4ccc5c(ccn5Cc5cc(F)ccc5F)c4)c3s2)C1)N1CCOCC1 | 1.49% | 2.82% | 0.75% | 5.51% | 5.23% | 2.17% | 5.94% | 1.3% | 1.83% | 0.88% |
| NC(=O)c1ccc2c(-c3ccnc(NCCCO)n3)c(-c3ccc(F)cc3)nn2c1 | 21.9% | 1.93% | 2.67% | 6.11% | 6.85% | 4.56% | 13.4% | 3.16% | 7.35% | 1.93% |
| CN1CCC(n2cnc(-c3ccc(F)cc3)c2-c2ccnc(NCCO)n2)CC1 | 6.04% | 0.86% | 2.05% | 2.15% | 5.49% | 4.71% | 15.9% | 2.63% | 8.42% | -0.26% |
| CCn1c(-c2nonc2N)nc2cncc(C(=O)NCCNC)c21 | 16.6% | 2.2% | 7.71% | 15.2% | 61.2% | 2.94% | 6.9% | 0.78% | 13.4% | -0.85% |
| Nc1nonc1-c1nc2cnccc2n1C1CC1 | 22.6% and 19% | 3.74% and 2.4% | 11% and 8.22% | 10.2% and 12.6% | 66.9% and 71.4% | 3.95% and 1.61% | 9.32% and 10.2% | 4.37% and 1.55% | 18.2% and 15.1% | 3.55% and -0.71% |
| CN1CCN(Cc2ccc(-c3cc4ncnc(Nc5ccc(OCc6cccc(F)c6)c(Cl)c5)c4s3)o2)CC1 | 2.84% and 0.44% | 1.62% and 1.87% | 3.52% and 3.32% | 4.83% and 3.2% | 6.62% and 9.42% | 3.21% and 7.2% | 18.6% and 22% | -0.2% and 3.49% | 9.13% and 14.2% | 0.8% and 0.26% |
| COC(=O)Nc1nc2cc(Oc3ccc(NC(=O)Nc4ccccc4)cc3)ccc2[nH]1 | 2.58% | 1.19% | 0.89% | 0.33% | 2.1% | 3% | 6.54% | 1.92% | 4.02% | 0.31% |

Source: ChEMBL document CHEMBL1961873, “Compounds: GSK PKIS; Assays: Nanosyn kinase panel” (2012)
